Laboratory results from ChEMBL document CHEMBL3988442, “University of Dundee, Small-Polar-MMV Screening Library” (2021).
The campaign covered roughly 48,000 compounds. About 13,000 (27%) showed an effect of 50% or more. The list shows a part of the results.

tested on: Wolbachia pipientis; test: Anti-Wolbachia Cell-Based Screen; format: functional; design: scale not given: in the data most compounds retested in dose-response had high values; details: 5 µM

Compound	Percent Effect [%]
O=C(O)C(F)(F)F.O=C(O)C(F)(F)F.c1cc(CN2C[C@@H]3COC[C@]3(COCC3CC3)C2)ccn1	8.652
O=C(O)C(F)(F)F.O=C(O)C(F)(F)F.O=C(O)C(F)(F)F.c1cc(CN2CCO[C@H]3[C@H](OCCN4CCCC4)CC[C@@H]32)ccn1	104.9
O=C(O)C(F)(F)F.c1ccc(NC[C@@H]2CCC[C@@H]3CN(Cc4nccs4)C[C@@H]32)nc1	-15.69
Cc1cc(CN2CC[C@H]3C[C@@H](c4nc(C5CC5)cs4)O[C@@H]3C2)no1	106.4
CC(=O)N1CCN(Cc2ccncc2)CC2(CC(=O)N(C)C2)C1.O=C(O)C(F)(F)F.O=C(O)C(F)(F)F (stereo not given)	112.8
CN(C)C(=O)N1CCCC2(CCN(Cc3ccncc3)C2)C1 (stereo not given)	-11.09
O=S1(=O)CCC(n2cc(C3=CCN(CCN4CCCCC4)CC3)cn2)C1 (stereo not given)	5.738
Fc1cnc(N2CCO[C@H]3CN(CC4CCCC4)C[C@H]32)nc1.O=C(O)C(F)(F)F	-2.844
Cl.O=C(C1CC1)N1CC2(CCNCC2)C1	-2.925
Cc1n[nH]c2c1C(c1cnn(C)c1)SCC(=O)N2 (stereo not given)	12.5
Cc1cnc(N2CCCC3(CCCN(C)C3)C2)nc1 (stereo not given)	-6.547
Cn1cc(CN2CC[C@]3(C[C@H](Oc4ccccn4)CO3)C2)cn1.O=C(O)C(F)(F)F.O=C(O)C(F)(F)F	102.3
COc1cccc(Cn2cc(C3=CCN(CCO)CC3)cn2)c1	104.2
O=C(NC[C@]12COC[C@H]1CN(Cc1cccnc1)C2)C1CCC1.O=C(O)C(F)(F)F.O=C(O)C(F)(F)F	96.22
Cc1nc(CC(=O)N2CCN(CCOc3ccccc3)CC2)cs1	-7.543
CC1CN(CCc2ccncc2)CCO1 (stereo not given)	124.6
Cc1noc(C)c1CN1C[C@@H]2CN(C(=O)c3cnccn3)C[C@@H]2C1.O=C(O)C(F)(F)F	12.22
NCC1(c2cccc(F)c2)CCOCC1	-10.48
N#Cc1ccc(C(=O)NS(=O)(=O)c2ccc(C#N)c(Cl)c2)cc1	-4.058
COCc1cn(C[C@H]2CC3CCN2C[C@@H]3C(=O)Nc2ccccc2)nn1 (stereo not given in full)	-0.5907
COc1ccc(CC(=O)N2CCN(Cc3ccco3)C[C@@H]2C)cc1OC	120.6
Cc1cc(CN2C[C@H]3CCC[C@@]3(COCc3csc(C)n3)C2)no1.O=C(O)C(F)(F)F	6.371
CN1CCCC1c1ccc(N2CCOCC2)cn1 (stereo not given)	81.49
O=C(O)C(F)(F)F.O=C(O)C(F)(F)F.O=C1[C@H]2CN(Cc3ccncc3)C[C@H]2CN1c1cncnc1	-1.722
CCc1noc(CN2CCOC3(CCCC3)C2)n1	98.78
Cn1cnc(S(=O)(=O)N2C[C@H]3CN(Cc4cccnc4)C[C@H]3C2)c1.O=C(O)C(F)(F)F.O=C(O)C(F)(F)F.O=C(O)C(F)(F)F	-11.02
Cc1cc(N2CCCC2c2cccnc2)nc(C)n1 (stereo not given)	-8.687
Cc1noc(C)c1CN1C[C@@H]2CC(F)(F)C[C@@H]2C1.O=C(O)C(F)(F)F	103.5

Compound	Percent Effect [%]
Cc1oncc1C(=O)N1CC[C@H]2[C@H](C[C@@H](CN3CCCC3)N2C)C1.O=C(O)C(F)(F)F.O=C(O)C(F)(F)F	90.36
CC(=O)N1CCOCC2(CN(Cc3ccccn3)CCO2)C1.O=C(O)C(F)(F)F.O=C(O)C(F)(F)F (stereo not given)	-7.165
Cc1noc(C)c1CN1C[C@@H](OCC(=O)N(C)C)[C@H]2OCCC[C@H]21	-2.894
Cn1cc(N2CC[C@@H]3CN(Cc4ccncc4)C[C@H]3C2=O)cn1.O=C(O)C(F)(F)F.O=C(O)C(F)(F)F	-47.34
CCS(=O)(=O)N1CC[C@H](OC)[C@H]2CN(Cc3ccncc3)C[C@H]21.O=C(O)C(F)(F)F.O=C(O)C(F)(F)F	4.967
O=C(Cc1ccc(O)c(F)c1)N1CCN(CC2CC2)[C@@H]2CS(=O)(=O)C[C@@H]21	-17.2
Cc1cc(CN2C[C@H]3CCC[C@@]3(COCC3CCOCC3)C2)no1.O=C(O)C(F)(F)F	1.109
COCCN1CC=C(c2cccc(OC)c2)CC1	-4.022
c1ccc2c(c1)CCC21CN(CCc2ccncc2)CCO1 (stereo not given)	-6.517
COCCN1CCC2(COCc3cnc(-c4ccccc4)nc32)C1.O=C(O)C(F)(F)F (stereo not given)	89.12
O=C(Nc1ccccc1)[C@H]1CN2CCC1C[C@@H]2Cn1cc(CO)nn1 (stereo not given in full)	-4.286
Cc1ccnc(OC[C@@]23CCO[C@@H]2CCN(C2CCC2)C3)n1.O=C(O)C(F)(F)F	-3.433
O=C1N(Cc2ccccn2)C[C@H]2CN(C3CCC3)CCN12	-6.605
COCCN1CCC2(COCc3cnc(N(C)C)nc32)C1.O=C(O)C(F)(F)F (stereo not given)	1.083
CN1CCCC(Cc2nccnc2Cl)CC1 (stereo not given)	111.8
Cc1noc(C)c1CN1C[C@@H]2CN(C(=O)c3cscn3)C[C@@H]2C1	-4.527
CCS(=O)(=O)NC[C@]12COC[C@H]1CN(Cc1cccnc1)C2.O=C(O)C(F)(F)F.O=C(O)C(F)(F)F	-8.022
CCCN1CCN(C(=O)Cc2cccnc2)[C@H]2CS(=O)(=O)C[C@H]21	0.3719
CCN(CC)C(=O)C1CCC2(CCNCC2)CO1.Cl (stereo not given)	2.217
OCCN1CCOC2(CCCN(c3ncccn3)C2)C1 (stereo not given)	10.98
c1cc(CN2CC[C@H]3C[C@H](c4nc(C5CC5)cs4)O[C@@H]3C2)ccn1	0.1706
O=C(O)C(F)(F)F.O=C(O)C(F)(F)F.c1cnc(N2CCO[C@H]3CN(CC4CC4)C[C@H]32)nc1	92.7
c1cc(COC[C@@]23CCC[C@@H]2CN(C2CCOCC2)C3)ccn1	95.49
CC(C)c1cc(N2CCC3(CCN(C)C3)C2)ncn1 (stereo not given)	-5.942
Cc1csc(CN2CCC[C@]3(C[C@@H](Oc4ccccn4)CO3)C2)n1.O=C(O)C(F)(F)F.O=C(O)C(F)(F)F	133.6
O=C(C1CC1)N1CCC2(CC1)CNCCO2	0.5147
CC(Cc1ccccc1Br)NC(=O)CCS(C)(=O)=O (stereo not given)	11.71
